Laboratory results as given in paper PMC12864922, “TDP-43 directly inhibits mRNA accumulation in neurites through modulation of mRNA stability”.
Whole data set: some 9,900 sequences, median “r (bound/input frequency ratio)” near 0.7, cut for the highest 2% near 6.5. Only a selection was taken, and the highest values are over-represented in it overall.

B1: ENSMUSG00000061578.1192|Ksr2 (ssRNA)
RNA: GGGAGUUCUACAGUCCGACGAUCGCUUCGAUAUCCGCAUGCUAUGUCUGCUUUUGUUUCUCCACCAUGCCCCCUGCCACCUCUUCUGACAGUGCUCAGAUUUAUCAGCCACCUGACCCACAGACCCAUAUGGACACACUAGAAAGCCCAUCCUAGGUCUUUCCAUGGUCUCUCACACCCCUGUCCCCGUCCCCUCCACCCCCCGGCAGCAUGCUUCACUCUAUGAAUGAGCCGCUGGGAUAUUGACAUGGAGAUGUGUUGAUGGAAAAAGCCUCCACACCCAACAUAACUCUCCAGAGAGAUACUCUUGCGGUCGCACUAGUGUGGAAUUCUCGGGUGUCAAGG
B2: ENSMUSG00000031028.410|Tub|118:122;252:256 (ssRNA)
RNA: GGGAGUUCUACAGUCCGACGAUCGCUUCGAUAUCCGCAUGCUAAGAUCCCUUACCCCUCAUCCCCUCUUCUUUUUGGUCCUUGGCUGGGUAGCAAAUUGGUGAGAAGAGCAGCCUAGUCUGUAAGAGUGCAGGGCAGCUGGAACCUUAGGCAGCUCCUCUCAUACCUACCGGCUCCACACCCUAACACUCUCCACCCUCUGCUCCAAACCAGUUCUUCUGCAGAGUGGUGAUGUUAGCUUCCCCAGCUCCUCUCCAAGUCUAGCUUUUUCUGUCCUUCUGGCUCCAAGGUGCUCACACACUGUCUCUUGCGGUCGCACUAGUGUGGAAUUCUCGGGUGUCAAGG
B3: ENSMUSG00000022095.49|Fam160b2 (ssRNA)
RNA: GGGAGUUCUACAGUCCGACGAUCGCUUCGAUAUCCGCAUGCUACCUUUUAGAGGAGCUAGAGGAUGGCCAGUGAGCGCCUAGAUGCUGCCCUGCAUGUGUUGCGUGACUAUCUCUGCUAUAUUGUGACCAGGGCCACAACAUGAGACAACUCCAGGGGCCAGGGAGAUGAACUGCUGUCUUUGAGGCUGGCUAAAAAAACAAUCCAGUCCAGAGAGAUGGGGAGGGGGGGAGCAAGAACCCUGUCUGUUACAUUAGGUAUCAUGGAAGCUGCUAAGACUCGGCAGGUUUCUCCGAGGCUUCACCUCUUGCGGUCGCACUAGUGUGGAAUUCUCGGGUGUCAAGG
B4: ENSMUSG00000029636.83|Wasf3|141:145 (ssRNA)
RNA: GGGAGUUCUACAGUCCGACGAUCGCUUCGAUAUCCGCAUGCUAACCAGUGGGUGAUACGUUUUCCUGUUUCUUCCCUUUGCAAAUUGAAUUCCAGGUAGAUAUGGUUGUAGAGGGGAAAGUUUAACAAAUCAGAAUGAAAUGUUUGUCUGUUUGCACACUGGGCCUGGUGGCCUCCAAGGAAAACACAACGAUCGUUUGCUUUCUCUAUCUUGGCGCUUGCAACCGAGAGCGGCCAUUUUUAUGAGGGGAGCCCUGUGGGUACUCAUGUGGAAAGUGCCCACUGACUUUGGCAGAUGGAGUUCCUCUUGCGGUCGCACUAGUGUGGAAUUCUCGGGUGUCAAGG
B5: ENSMUSG00000004113.216|Cacna1b (ssRNA)
RNA: GGGAGUUCUACAGUCCGACGAUCGCUUCGAUAUCCGCAUGCUAGUCUUAGGGACAUUGACAGUGUCCAUCAGCAUGUCAGAGAAGCAGCUGUAGUGCCCGUGUUUCUCCCUGAGUCAUGGGUUCUGAAGAAGCCAGAGCGGCACAAUGCGUGCUUGCAUGAGGCACUUUCAGCCUUUUUAAAUCUGACUCUCAGGGAUGGGAUGCCUGCCAAGUAGGGUGUAAUCUCUGUUGUGUUUUUAAAACAACAACAACAAAAUAAAACAAAAAAAAAAAACCUAGUAUUCACUGGAUGCUGAAGAGUGCUCUUGCGGUCGCACUAGUGUGGAAUUCUCGGGUGUCAAGG
B6: ENSMUSG00000035279.61|Ssc5d|92:97;148:152;163:167 (ssRNA)
RNA: GGGAGUUCUACAGUCCGACGAUCGCUUCGAUAUCCGCAUGCUAUAAAGAGGCUAGCAGAGGUGGCCUGGCCCCCCAGCACUCCUGUGCCCAUGACCACCACCACAGAGGAGGAGGAGAGGCCUCUGAGGGGAGAACACACACCCACUCUGAAAUUCACGGUGCUUAAGAUACUCUUAAACAAAAGCCAACCAUACUACAAUCGAACACACGGUGUUGUUACUGGGGAGCAGGGGCUCUGGAGGGACAGAAUUACAAUGCUGAUCCUAACUUGUCAAUGCCAUCUGUGAUGGCGUUGGAGAUCACUCUUGCGGUCGCACUAGUGUGGAAUUCUCGGGUGUCAAGG
B7: ENSMUSG00000031028.6|Tub (ssRNA)
RNA: GGGAGUUCUACAGUCCGACGAUCGCUUCGAUAUCCGCAUGCUAUAGCAGAAGAUGUGUUCACCAUGGAUUACAACUACCCACUGUGUGCACUGCAGGCCUUUGCCAUUGCUCUGUCCAGCUUUGACAGCAAGCUGGCCUGCGAGUAGAGGCCCCCCACUGCCUUUAGGUGGCCCAGUCCGGAGUGGAGCUUGCCUGCCUGCCAAGACAGCCCUGCCUACCCUCUGUUCAUAGGCCCUCUAUGGGCUUUCUGGCCUUACCAACCAGAGACUGGCUGCUCUGCCUCUGCUGCUGAAGCAGGGGGGCUCUUGCGGUCGCACUAGUGUGGAAUUCUCGGGUGUCAAGG
B8: ENSMUSG00000058297.454|Spock2 (ssRNA)
RNA: GGGAGUUCUACAGUCCGACGAUCGCUUCGAUAUCCGCAUGCUAUCAGGAGCAAGGUCACACAGGUCAGAUUAUUGUCGGUCCUGCGGGCCUCAUCCUUGAAUAAGCUGCCUGCCCAGUUCCUCCAUCCGUGUUCCUGCCUGCUCCCGUUCCCUUGUUGCGGGCAGGAGAGGUAGGGCUGUGUUGGAAAGAGUUCAACCAAAUUACGGCAGCACCACAUCUUGCCGAGCCCUGGAGCUGCCCUACUAAGAGCCUCCUUAGCCCUGGGUGCUGGGAAGGAUGGUGUACGUUGGGGAAGUUUGAGGCUCUUGCGGUCGCACUAGUGUGGAAUUCUCGGGUGUCAAGG

target: TDP-43 (Homo sapiens, UniProt Q13148 1-414); assay: RNA Bind-n-Seq with designed 260-mer pool; 25 mM Tris-HCl, 150 mM KCl, 3 mM MgCl2, BSA (printed 500 mg/mL), 20 units/mL SUPERase IN; pH not stated; 500 nM RNA pool, 1 h, 4 C; TDP-43 5, 50, 500 nM; high values mean tight binding; conditions: protein: recombinant; tags: SBP (GST cleaved off with PreScission; pGEX-GST-SBP)
Sequence (Q13148 whole entry): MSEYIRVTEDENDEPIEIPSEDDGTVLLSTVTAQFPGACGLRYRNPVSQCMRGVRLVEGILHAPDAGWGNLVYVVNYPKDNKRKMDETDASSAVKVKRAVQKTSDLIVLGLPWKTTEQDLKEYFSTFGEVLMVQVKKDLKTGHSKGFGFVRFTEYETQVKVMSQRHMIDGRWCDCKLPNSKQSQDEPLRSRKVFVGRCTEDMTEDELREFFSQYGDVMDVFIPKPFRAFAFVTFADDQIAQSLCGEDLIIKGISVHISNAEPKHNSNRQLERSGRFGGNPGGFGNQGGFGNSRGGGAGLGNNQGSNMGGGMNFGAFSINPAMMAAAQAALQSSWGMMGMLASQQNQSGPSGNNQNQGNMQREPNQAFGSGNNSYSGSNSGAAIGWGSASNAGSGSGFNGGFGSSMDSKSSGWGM
How it was run: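 The incubation lasted 1 h at 4 °C and used 500 nM of an in vitro-transcribed 260-nt 3′ UTR oligo pool with recombinant SBP-tagged TDP-43 at 5, 50 or 500 nM immobilized on streptavidin beads. It took place in 25 mM Tris-HCl, 150 mM KCl, 3 mM MgCl2, BSA and SUPERase IN. Bound RNA was washed, eluted with biotin, converted to cDNA, PCR-amplified and sequenced to give R, each oligo's normalized abundance in the bound sample divided by that in input. Two independent protein batches provided the duplicates.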

| Binder | binding signal |
| --- | --- |
| B1 | 1.3 R (bound/input frequency ratio) |
| B2 | 2.59 R (bound/input frequency ratio) |
| B3 | 1.16 R (bound/input frequency ratio) |
| B4 | 1.97 R (bound/input frequency ratio) |
| B5 | 1.66 R (bound/input frequency ratio) |
| B6 | 0.434 R (bound/input frequency ratio) |
| B7 | 0.331 R (bound/input frequency ratio) |
| B8 | 0.419 R (bound/input frequency ratio) |
